PubChem BioAssay (NCI)
Several values for one entry are separate records, joined by “and”; a condition that tells them apart may be missing. Equal values may be shown once. This is part of a sample that, as a whole, favours compounds with a hit. Of some 79,000 tested, about 15% had one in any assay. Activity calls are given as the source filed them. Cut-off read from the data, not from the text of the source: active = growth inhibition above about 70%; inactive = the rest.

Columns and labels:
[1] = NCI Yeast Anticancer Drug Screen. Data for the rad50 strain (AID 155);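 note: 0% = growth of vehicle-only cultures of the same strain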; details: S. cerevisiae rad50 strain growth inhibition, hits give high values
In short: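 DNA repair mutant yeast, compound exposure, growth read-out; inhibition is taken relative to vehicle.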

[2] = NCI Yeast Anticancer Drug Screen. Data for the mec2-1 strain (AID 157); details: S. cerevisiae mec2-1 strain, hits give high values
In short: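 Mutant yeast (mec2-1) grown with compound; growth inhibition relative to vehicle control reported.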

[3] = NCI Yeast Anticancer Drug Screen. Data for the sgs1 mgt1 strain (AID 161);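 note: 0% = growth of cultures given vehicle only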; details: S. cerevisiae sgs1 mgt1 strain, hits give high values
In short: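 Compounds are added to genetically altered yeast, and growth is compared with cultures given vehicle alone to give percent inhibition.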

[4] = NCI Yeast Anticancer Drug Screen. Data for the cln2 rad14 strain (AID 165);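 note: 0% = growth equal to vehicle treated cultures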; details: S. cerevisiae cln2 rad14 strain, hits give high values
In short: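 Readout is yeast growth inhibition versus vehicle-treated controls, using a strain with cln2 and rad14 alterations exposed to compound.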

[5] = NCI Yeast Anticancer Drug Screen. Data for the bub3 strain (AID 167); details: S. cerevisiae bub3 mutant strain, hits give high values
In short: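 In this screen, a yeast mutant lacking normal mitotic checkpoint function is challenged with compound. Relative growth versus vehicle gives the inhibition value.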

[6] = NCI Yeast Anticancer Drug Screen. Data for the mlh1 rad18 strain (AID 175); details: S. cerevisiae mlh1 rad18 strain growth inhibition, hits give high values
In short: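 Genetically defined yeast (DNA repair-deficient) exposed to compounds; growth inhibition determined relative to vehicle.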

[7] = at 5.0 µM (retest, dose inferred, filed as 0.5)
[8] = at 50.0 µM (retest, dose inferred, filed as 5.0)

Measured: growth inhibition

Nc1ncnc2c1ncn2C1OC(CO)C(O)C1O (stereo unspecified)
inactive: [1]; at 50.0 µM -12.3% and 53.1% and 0.85% | [2]; at 50.0 µM -10.9% and 11.8% and -9.1% | [3]; at 50.0 µM -1.8% and 43.4% and 5.55% | [4]; at 50.0 µM 14.6% and -0.75% and -5.05% | [5]; at 50.0 µM 4.6% and 18.7% and 26.4% | [6]; at 50.0 µM -23.1% and 27.6% and 19.4%

CCCCNCCCCCCCCCCCl
active: [1]; [8] 98% | [1]; at 50.0 µM 99% | [3]; [7] 79% | [3]; [8] 99% | [3]; at 50.0 µM 98.8% | [4]; [8] 98% | [5]; [8] 99% | [5]; at 50.0 µM 97.2% | [6]; [7] 84% | [6]; [8] 99% | [6]; at 50.0 µM 98%
inactive: [1]; [7] 47% | [4]; [7] 60% | [4]; at 50.0 µM 64.8% | [5]; [7] 56%

CC(=O)Nc1cccc2cc(O)ccc12
inactive: [1]; at 50.0 µM 16.8% and 18.5% and 17% | [2]; at 50.0 µM -5.9% and 4.7% and -9.55% | [3]; at 50.0 µM -2.2% and -3.8% and 10.3% | [4]; at 50.0 µM -11.6% and -20.1% and 11.6% | [5]; at 50.0 µM -11.8% and -11.7% and -4.3% | [6]; at 50.0 µM 23.2% and 18.1% and 22.8%

Cc1ccc(C(=Nc2ccccc2)N=P(c2ccccc2)(c2ccccc2)c2ccccc2)cc1
inactive: [2]; [7] 45% | [3]; [7] 46% | [4]; [7] 39% | [5]; [7] 45% | [6]; [7] 61%
active: [2]; [8] 99% | [2]; at 50.0 µM 91.9% | [3]; [8] 100% | [3]; at 50.0 µM 90.5% | [4]; [8] 99% | [4]; at 50.0 µM 89.5% | [5]; [8] 99% | [5]; at 50.0 µM 88.2% | [6]; [8] 99% | [6]; at 50.0 µM 91.5%

Clc1ccc2[nH]c(-c3ccccc3)c(-c3ccccn3)c2c1
active: [2]; [7] 80% | [2]; [8] 98% | [2]; at 50.0 µM 94.5% | [3]; [7] 93% | [3]; [8] 98% | [3]; at 50.0 µM 97.7% | [4]; [7] 81% | [4]; [8] 97% | [4]; at 50.0 µM 94% | [5]; [7] 93% | [5]; [8] 97% | [5]; at 50.0 µM 96.7% | [6]; [7] 96% | [6]; [8] 97% | [6]; at 50.0 µM 95.4%

CCOC(=O)c1ccc([N+](=O)[O-])o1
inactive: [1]; [7] 5% | [1]; [8] 24% | [2]; [7] 4% | [2]; [8] 11% | [2]; at 50.0 µM 53.1% | [4]; [7] -1% | [4]; [8] 11% | [4]; at 50.0 µM 28.3% | [6]; [7] 2% | [6]; [8] 30%
active: [1]; at 50.0 µM 94.4% | [6]; at 50.0 µM 83.7%

CCCCCCCNc1ccc2c(cc1=O)C(NC(C)=O)CCc1cc(OC)c(OC)c(OC)c1-2 (stereo unspecified)
inactive: [1]; [7] 17% | [2]; [7] 8% | [2]; at 50.0 µM 16.8% | [4]; [7] 7% | [4]; at 50.0 µM 30.8% | [5]; [7] 4% | [5]; at 50.0 µM 16.9% | [6]; [7] 13% | [6]; at 50.0 µM 7.55%
active: [1]; [8] 96% | [1]; at 50.0 µM 91.5% | [2]; [8] 98% | [4]; [8] 95% | [5]; [8] 97% | [6]; [8] 97%

O=C(O)C1C2CC3C(OC(=O)C31)C2Br (stereo unspecified)
inactive: [1]; at 50.0 µM 11.9% and 4.1% and 9.9% | [2]; at 50.0 µM 2.75% and 16.8% and -4.3% | [3]; at 50.0 µM -22.2% and 2.5% and 6.9% | [4]; at 50.0 µM -24.1% and -98.7% and -25.1% | [5]; at 50.0 µM -47.9% and 10.9% and 11.8% | [6]; at 50.0 µM 11.2% and 18.6% and 32%

CCN(CC)C(=S)N/N=C/c1cc([N+](=O)[O-])ccc1O
inactive: [2]; [7] 15% | [3]; [7] 36% | [3]; at 50.0 µM 54.4% | [4]; [7] -3% | [4]; [8] 66% | [4]; at 50.0 µM 59% | [5]; [7] 16% | [5]; at 50.0 µM 56.5% | [6]; [7] 12% | [6]; at 50.0 µM 14.8%
active: [2]; [8] 88% | [2]; at 50.0 µM 79.8% | [3]; [8] 87% | [5]; [8] 76% | [6]; [8] 80%

CCCCOc1c(OCCCC)c(=O)c1=O
inactive: [2]; at 50.0 µM -48.5% | [3]; [7] 14% | [3]; [8] 19% | [3]; at 50.0 µM -31.6% | [4]; [7] 37% | [4]; [8] 48% | [4]; at 50.0 µM 16.4% | [5]; [7] 54% | [5]; [8] 54% | [5]; at 50.0 µM -26.6% | [6]; [8] 55% | [6]; at 50.0 µM 40.5%
active: [2]; [7] 88% | [2]; [8] 79% | [6]; [7] 78%

O=C(NCCc1c(-c2ccccc2)[nH]c2ccccc12)C(F)(F)F
inactive: [1]; [7] 11% | [1]; at 50.0 µM 46.6% | [2]; [7] -3% | [2]; at 50.0 µM 49.8% | [3]; [7] 10% | [4]; [7] -2% | [4]; at 50.0 µM 59.2% | [5]; [7] -10% | [6]; [7] 3% | [6]; at 50.0 µM 60.3%
active: [3]; at 50.0 µM 79.5% | [5]; at 50.0 µM 72.5%

CCCCC(CCc1ccccc1)(C(=O)O)c1ccccc1 (stereo unspecified)
active: [2]; [7] 87% | [2]; [8] 99% | [2]; at 50.0 µM 99.5% | [3]; [8] 99% | [3]; at 50.0 µM 99.7% | [4]; [7] 88% | [4]; [8] 99% | [4]; at 50.0 µM 99% | [5]; [7] 72% | [5]; [8] 99% | [5]; at 50.0 µM 99.5% | [6]; [7] 92% | [6]; [8] 99% | [6]; at 50.0 µM 99.4%
inactive: [3]; [7] 68%

CNC(=S)N/N=C/c1nccc(-c2ccccc2)c1C
active: [1]; [8] 93% | [3]; [8] 96% | [4]; [8] 94% | [5]; [8] 94% | [6]; [8] 93% | [6]; at 50.0 µM 74.7%
inactive: [1]; [7] 4% | [1]; at 50.0 µM 23.8% | [3]; [7] 3% | [3]; at 50.0 µM 41.8% | [4]; [7] -9% | [4]; at 50.0 µM 39.1% | [5]; [7] 2% | [5]; at 50.0 µM -2.75% | [6]; [7] -3%

Clc1ccc(-c2nc3ccc(Cl)cc3[nH]2)cc1
inactive: [1]; [7] -2% | [3]; [7] -5% | [3]; at 50.0 µM -30.9% | [4]; [7] 0% | [5]; [7] 19% | [6]; [7] -38% | [6]; [8] 54% | [6]; at 50.0 µM 35.3%
active: [1]; [8] 90% | [1]; at 50.0 µM 76.8% | [3]; [8] 93% | [4]; [8] 92% | [4]; at 50.0 µM 84.3% | [5]; [8] 96% | [5]; at 50.0 µM 88%

Nc1ccccc1OCC(O)CN1CCN(Cc2ccccc2)CC1 (stereo unspecified)
inactive: [1]; [7] -7% | [1]; [8] 23% | [3]; [7] -11% | [3]; [8] 42% | [4]; [7] -4% | [4]; [8] 17% | [4]; at 50.0 µM 16% | [5]; [7] -1% | [5]; [8] 9% | [5]; at 50.0 µM 23.9% | [6]; [7] 14% | [6]; [8] 55% | [6]; at 50.0 µM 22.5%
active: [1]; at 50.0 µM 72.1% | [3]; at 50.0 µM 75.6%

COc1ccc2c(c1)C(=O)C(Br)CC2 (stereo unspecified)
inactive: [1]; [7] 16% | [1]; at 50.0 µM 25.4% | [3]; [7] 2% | [3]; [8] 55% | [4]; [7] 26% | [4]; at 50.0 µM 32% | [5]; [7] 32% | [5]; at 50.0 µM 70% | [6]; [7] 13% | [6]; at 50.0 µM 65.8%
active: [1]; [8] 98% | [3]; at 50.0 µM 71.2% | [4]; [8] 92% | [5]; [8] 99% | [6]; [8] 99%

OC[P+](CO)(CO)C12CC3CC(CC(C3)C1)C2
active: [2]; at 50.0 µM 71.1% | [5]; at 50.0 µM 78% | [6]; at 50.0 µM 89%
inactive: [1]; [7] 12% | [1]; [8] 13% | [1]; at 50.0 µM 48.5% | [2]; [7] 8% | [2]; [8] 11% | [4]; [7] 18% | [4]; [8] 30% | [4]; at 50.0 µM 67.8% | [5]; [7] 5% | [5]; [8] 40% | [6]; [7] 11% | [6]; [8] 25%

Cc1cc(C)nc(/C=C/c2ccc(/C=C/c3cc(C)cc(C)n3)cc2)c1
inactive: [1]; [7] -20% | [1]; [8] -4% | [2]; [7] -8% | [2]; [8] 4% | [2]; at 50.0 µM 2.65% | [3]; [7] 7% | [3]; [8] -1% | [3]; at 50.0 µM 11.9% | [4]; [7] -4% | [4]; [8] -11% | [4]; at 50.0 µM -19.6% | [5]; [7] -7% | [5]; [8] -11% | [5]; at 50.0 µM 0.4% | [6]; [7] -11% | [6]; [8] 3% | [6]; at 50.0 µM 5.5%

Cc1ccc(/C=C2\CN(C)CC3=C2NC(=S)NC3c2ccc(C)cc2)cc1 (stereo unspecified)
inactive: [3]; [7] -31% | [3]; [8] 21% | [3]; at 50.0 µM 30.6% | [4]; [7] 18% | [4]; [8] 33% | [4]; at 50.0 µM 16.7% | [5]; [7] -10% | [5]; [8] 44% | [5]; at 50.0 µM 20.1% | [6]; [7] 26% | [6]; [8] 48% | [6]; at 50.0 µM 58.3%

Cc1c(Cl)cccc1N=NC(=O)NNc1cccc(Cl)c1C
active: [1]; [8] 96% | [1]; at 50.0 µM 85.4% | [2]; [8] 96% | [2]; at 50.0 µM 82.1% | [4]; [8] 97% | [4]; at 50.0 µM 80.5% | [5]; [8] 97% | [5]; at 50.0 µM 83.3% | [6]; [8] 98% | [6]; at 50.0 µM 81.5%
inactive: [1]; [7] 1% | [2]; [7] 29% | [4]; [7] 29% | [5]; [7] -12% | [6]; [7] 1%
